LMP1 NFkB inh: inhibitors of Epstein-Barr LMP1-induced NF-kappaB reporter; inhibition, % at 12.5 µM; hit rate 0.69% among 350,000; LMP1-induced NF-kappaB luciferase reporter cells, luminescence; in the data active means inhibition above about 41%;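 further: 0% = neutral control wells and 100% = reference inhibitor control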
LGR2 antag: Drosophila LGR2 receptor signaling inhibition. inhibition, % at 9.99 µM. HEK293 LGR2, CRE-luciferase, bursicon-stimulated, 4 h. hit rate 0.35% among 380,000;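 active means drop in luminescence signal, shown as inhibition above about 50% in the replicate tests, limit read from the data, passing the limit was not always enough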;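 further: agonist challenge used bursicon conditioned medium at about half maximal strength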
TROY signal inh: inhibitors of TROY-dependent NF-kB signaling. Q293 LMP1-TROYcd NF-kB luciferase reporter, 4 h. inhibition, % at 10 µM. hit rate 0.98% among 360,000;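 active means compounds whose plate-normalised and pattern-corrected inhibition of the luciferase reporter signal at the single screening dose is 50% or more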
HSP90 refold inh: HSP90 refolding inhibition in rabbit reticulocyte lysate. AID 1789. luciferase refolding luminescence, 3 h. hit rate 0.91% among 290,000. inhibition, % at 5.6 µM;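 active means inhibition above the screen-wide mean plus 3 SD, computed separately per campaign, cut at about 16% in these data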;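 further: 0% = DMSO wells and 100% = 60 µM geldanamycin wells; inhibitors lower the luminescence because luciferase stays unfolded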
aDG glyco up: increases alpha dystroglycan glycosylation. Pro5-aDG cells, alpha-DG glycosylation AlphaScreen (IIH6); 0% Pro5, 100% B10-LARGE cell signal. activation, % at 10 µM. hit rate 0.22% among 360,000. AID 624168;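 active means activation of at least 8% versus controls, or a plate z-score of at least 8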;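 further: Pro5 are CHO cells carrying HIG-tagged alpha-DG that lacks glycosylation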
TWEAK Fn14 block: TWEAK-Fn14 signaling inhibition; TWEAK-stimulated Fn14 reporter cells, luciferase luminescence, 8 h; inhibition, % at 10 µM; hit rate 2% among 360,000; AID 1159606; in the data active means inhibition above about 50%
* = called active by the depositor; x = not tested or not shown. Most compounds without a hit are left out; they make up all but 2.6% or so of the library.

SMILES	LMP1 NFkB inh	LGR2 antag	TROY signal inh	HSP90 refold inh	aDG glyco up	TWEAK Fn14 block
O=C(O)c1cc(C(=O)O)cc(-c2ccc(/C=c3/sc4nc5ccccc5n4c3=O)o2)c1	-4.4	x	x	2.1	x	x
CN1c2ccc(-c3ccccc3F)cc2[C@@H]2[C@@H](CCN2C(=O)NC2CCCCC2)[C@@H]1CO	x	6.9	x	x	x	x
CO[C@@H]1CC[C@H]2CCN(C)C(=O)[C@H](C)CN(C)C(=O)c3cc(C#N)ccc3OC[C@H]1O2	x	10.0	x	x	x	x
O=c1c2ccccc2oc2ccc(C#CC3(O)CCCCC3)cc12	-11.9	74.9*	88.7*	x	-0.1	98.3*
COCC(=O)Nc1ccc2c(c1)OC[C@H](C)N(CC1CC1)C[C@@H](C)[C@@H](OC)CN(C)C2=O	x	5.0	x	x	x	x
Cc1ccc(C(=O)NCc2ccc3c(c2)OCO3)c(Cl)c1	-10.3	-53.4	-51.0	x	-0.3	-10.8
COc1ccc2cc3c(N)nn(C(=O)c4ccc(Cl)c([N+](=O)[O-])c4)c3nc2c1	19.4	x	21.8	-4.8	-0.5	54.7*
Cc1ccccc1NC(=O)CN1C(=O)S/C(=C\c2cccn2-c2cccc(C(=O)O)c2)C1=O	74.2*	-4.7	-6.3	2.6	-0.2	-4.5
CC(=O)Nc1nc2c(s1)CCc1ccccc1-2	-3.6	-9.5	-15.5	-0.1	0.0	57.2*
Cc1cccc(NC2=C/C(=N/S(=O)(=O)c3cccs3)c3ccccc3C2=O)c1	-2.2	-2.6	32.2	4.0	0.6	97.2*
COc1cccc(CN2CCC2(C)C(=O)Nc2cccc(NS(C)(=O)=O)c2)c1OC (stereo not drawn)	x	10.0	6.3	x	0.2	67.3*
CC(C)C#Cc1cnc2c(c1)C(=O)N([C@@H](C)CO)C[C@@H](C)[C@@H](CN(C)C(=O)Nc1ccc(F)cc1)O2	x	4.6	x	x	x	x
O=C(CN1CCOCC1)Nc1nc(-c2ccc3c(c2)CCN3S(=O)(=O)c2ccccc2)cs1	16.7	11.7	46.8	-0.9	1.6	52.8*
C[C@H]1CCCCO[C@H](CN(C)C(=O)C2CCCCC2)[C@@H](C)CN([C@@H](C)CO)C(=O)c2cc(NS(=O)(=O)c3ccc(Cl)cc3)ccc2O1	x	-0.3	x	x	x	x
CCN(CC)c1ccc2cc(C(=O)Nc3ccccn3)c(=O)oc2c1	7.3	x	53.5*	1.3	0.7	87.3*
C/C=C/c1ccc([C@@H]2[C@H](CO)N(C(=O)CC)C23CN(S(=O)(=O)CC)C3)cc1	x	4.1	x	x	x	x
O=[N+]([O-])c1cccc(NC(=S)Nc2nc(-c3ccccc3Cl)cs2)c1	24.2	22.2	39.6	5.2	3.5	56.0*
COc1cc2ccccc2ccc1=NO	38.3	17.0	22.3	x	-0.3	62.2*
COc1ccc2c3c(n(C)c2c1)[C@H](CO)N(C(=O)Cc1ccccn1)CC31CCN(Cc2ccccn2)CC1	x	-7.1	x	x	x	x
CS(=O)(=O)N1[C@H](CO)[C@@H](c2ccc(C#Cc3cccc(F)c3)cc2)[C@@H]1C#N	x	-7.3	x	x	x	x
CC(C)NC(=O)N(C)C[C@H]1Oc2c(NC(=O)Nc3ccc4c(c3)OCO4)cccc2C(=O)N([C@H](C)CO)C[C@@H]1C	82.9*	-14.1	-14.6	x	-0.1	4.4
C[C@@H]1CN([C@H](C)CO)C(=O)c2cc(NC(=O)Nc3cccc4ccccc34)ccc2O[C@H]1CN(C)S(=O)(=O)c1cccs1	x	-2.5	x	x	x	x
O=C(c1[nH]ncc1-c1cccc(Br)c1)C1CO1 (stereo not drawn)	-37.8	17.5	3.8	4.2	0.2	53.7*
CCNC(=O)c1cc2c(c(-c3cccc(-c4cc5ccccc5o4)c3)n1)[C@H](CCO)N(C(=O)NC(C)C)C2	x	30.0	32.8	x	-0.2	53.3*
COc1ccc(-c2csc(NC(C)c3nc4cc(Cl)c(N5CCCCC5)cc4n3CCOCCO)n2)cc1 (stereo not drawn)	6.0	-1.8	0.8	x	-0.1	-23.4
SMILES	LMP1 NFkB inh	LGR2 antag	TROY signal inh	HSP90 refold inh	aDG glyco up	TWEAK Fn14 block
Cc1onc(-c2c(F)cccc2Cl)c1C(=O)OCC(=O)NCc1ccco1	-39.4	x	53.8*	14.6	-0.2	6.3
CCNC(=O)C[C@@H]1CC[C@H]2[C@@H](COc3ccc(NC(=O)Cc4ccccc4)cc3C(=O)N2C)O1	x	24.9	x	x	x	x
COc1ccc(CCNC(=O)COC(=O)C23CC4CC(CC(Br)(C4)C2)C3)cc1	-2.2	x	10.5	-2.0	0.1	69.7*
COCCNC(=O)C[C@H]1CC[C@@H]2[C@H](COC[C@@H](O)CN2Cc2ccc(Cl)c(Cl)c2)O1	x	-4.4	x	x	x	x
CC(C)CCC[C@@H](C)[C@H]1CC[C@H]2[C@@H]3C(=O)C=C4C[C@@H](O)CC[C@]4(C)[C@H]3CC[C@]12C	-8.1	x	5.0	x	0.0	-14.2
CC(=O)Nc1ccc2c(c1)C(=O)N(C)[C@@H]1CC[C@H](CC(=O)NCc3ccc4c(c3)OCO4)O[C@@H]1CO2	x	-6.4	x	x	x	x
CN(C)CCCNC(=O)C[C@H]1CC[C@@H]2[C@H](COC[C@H](O)CN2Cc2cccc(F)c2)O1	x	-5.2	x	x	x	x
Fc1cccc(Cl)c1Cn1nnc(-c2ccc3c(c2)OCO3)n1	-54.6	x	-49.2	4.4	1.0	53.8*
CC1(c2nnnn2-c2ccc3c(c2)OCCO3)CCC(=O)N1CCc1ccccc1F (stereo not drawn)	x	13.3	37.1	x	-0.2	68.3*
CCN(CC)S(=O)(=O)c1cccc(C(=O)Nc2nc3cc4c(cc3s2)OCCO4)c1	3.9	3.3	61.3*	-0.8	0.7	94.8*
COc1ccc(CNC(=O)C[C@H]2C[C@@H]3c4cc(NC(=O)CC5CC5)ccc4O[C@@H]3[C@@H](CO)O2)cc1	x	-11.9	x	x	x	x
N#Cc1c(F)cccc1N1CCOCC1	1.8	x	x	-2.9	-0.2	87.4*
O=C(Nc1nc2c(s1)CCCC2)c1ccc(S(=O)(=O)N2CCCc3ccccc32)cc1	-49.8	22.5	16.7	0.8	-0.4	69.3*
COC(=O)c1cccc(NC(=O)Nc2ccc(Cl)c(Cl)c2)c1	18.0	-18.0	31.4	-6.7	1.2	60.4*
O=C(CSc1nnc(-c2ccc3c(c2)OCCO3)o1)N1CCCC1	2.2	x	27.7	11.0	0.2	70.2*
COc1ccc(NC(=O)Nc2ccc3c(c2)[C@@H]2C[C@H](CC(=O)NCc4ccc5c(c4)OCO5)O[C@@H](CO)[C@@H]2O3)cc1	x	-8.2	x	x	x	x
O=C(Cc1ccccn1)N1[C@H](CO)[C@H]2c3ccccc3NC[C@H]21	x	2.3	x	x	x	x
O=C(NCCCO)c1cc2ccccc2[nH]1	-4.3	7.1	-8.6	0.5	-0.3	10.7
CCOc1cc(-c2c(C#N)c(N)nc3c2CCc2ccccc2-3)ccc1O	6.9	12.1	13.9	-1.4	0.0	75.0*
COc1ccc(/C(N)=N/OC(=O)c2cccs2)cc1	-11.3	70.3*	22.1	15.1	-0.2	43.0
COC(=O)c1ccc(Sc2nnnn2-c2ccccc2)c([N+](=O)[O-])c1	-8.6	x	35.6	-0.1	0.2	84.1*
O=C(COC(=O)c1nc(Cl)c(Cl)c(Cl)c1Cl)NCc1ccccc1	-30.4	-20.5	32.3	x	0.3	85.1*
CC(C)c1nc(Cl)c(C#N)c2c1CCCC2	6.1	-8.7	0.9	-3.5	-0.2	51.9*

High-throughput results as filed in PubChem.
